Inconclusive results are not listed. The source made the active and inactive calls. How the source made its calls: active means hit-call score of the fitted dose curve at least 0.9, where 1 is the maximum; inconclusive means response in the unintended direction; inactive means score below 0.9.

Chain of Glyceraldehyde-3-phosphate dehydrogenase (Homo sapiens) (P04406 whole entry, looked up): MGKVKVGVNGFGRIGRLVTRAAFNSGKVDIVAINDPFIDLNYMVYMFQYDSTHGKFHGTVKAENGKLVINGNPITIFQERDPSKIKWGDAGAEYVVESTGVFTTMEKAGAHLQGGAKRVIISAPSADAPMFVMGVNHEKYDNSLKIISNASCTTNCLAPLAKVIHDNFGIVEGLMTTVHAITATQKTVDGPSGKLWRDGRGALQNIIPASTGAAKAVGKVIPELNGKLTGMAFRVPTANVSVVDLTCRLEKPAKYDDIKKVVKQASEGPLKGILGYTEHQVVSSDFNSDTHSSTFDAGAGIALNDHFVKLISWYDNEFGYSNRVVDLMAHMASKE

Read-out in this assay: Glyceraldehyde-3-phosphate dehydrogenase (Homo sapiens) (UniProt P04406)
The experiment in a line: CLD_GAPDH_24hr: CellzDirect (CLD) Gene Expression Assay for Baseline Control (Glyceraldehyde 3-phosphate dehydrogenase) at 24 hours (AID 2283692). As to the method: CLD_24hr is a cell-based, multiplexed-readout assay that uses hepatocyte, a human liver primary cell, with measurements taken at 24 hours after chemical dosing in a 96-well plate.CLD_GAPDH_24hr is one of 16 assay component(s) measured or calculated from the CLD_24hr assay. It is designed to make measurements of mRNA induction, a form of inducible reporter, as detected with chemiluminescence signals by Quantitative Nuclease Protection Assay (qNPA) technology.Data from the assay component CLD_GAPDH_24hr was analyzed at the endpoint, CLD_GAPDH_24hr, in the positive analysis fitting direction relative to DMSO as the negative control and baseline of activity. Using a type of inducible reporter, gain-of-signal activity can be used to understand changes in the reporter gene as they relate to the gene GAPDH. Furthermore, this assay endpoint can be referred to as a secondary readout, because this assay has produced multiple assay endpoints where this one serves a background control function. To generalize the intended target to other relatable targets, this assay endpoint is annotated to the background measurement intended target family, where subfamily is baseline control.
Human hepatocyte cultures were treated daily for two consecutive days with fresh dosing solutions containing appropriate concentrations of the 320 ToxCast chemicals (chemical identities were blinded to CellzDirect and other ToxCast collaborators), vehicle control (0.2% DMSO), and positive control inducers as summarized in Table 1. Due to the large number of treatment groups and chemicals examined, the ToxCast chemicals were divided into two groups (spanning two independent cultures of hepatocytes from separate donor preparations (Hu778: ToxCast plates 1 and 2; Hu776: ToxCast plates 3 and 4). Each preparation of human hepatocyte cultures was treated with respective vehicle control, medium only control, set of six positive controls/reference chemicals for the five hepatic receptor pathways, and a subset of eight of the ToxCast chemicals (indoxacarb, pyrithiobac-sodium, norflurazon, cyhalofop-butyl, methomyl, thiram, acetochlor, and propiconazole). These replicate data, coupled with internal replicates designed within the blinded ToxCast chemical library, provided additional data to evaluate interindividual differences between hepatocyte preparations and their potential impact on chemical profiles.Cell morphology and integrity were evaluated using phase-contrast microscopy as an indicator of hepatocyte cell health (Tyson & Green, 1987). Cultures for each treatment group (i.e., media, vehicle [0.2% DMSO], positive control inducers [multiple concentrations], and the ToxCast chemicals [multiple concentrations]) were observed and cell morphology was assessed relative to vehicle control cultures at each harvest time point (0, 6, 24, or 48 h). […] Images were evaluated at the conclusion of the study to assess changes in cell integrity and account for the effects of chemical exposure on uncharacteristic changes in concentration-dependent gene expression profiles. The results from these determinations of apparent cytotoxicity were annotated (yes/no) alongside the corresponding qNPA data for reference.At the conclusion of each treatment period, hepatocyte cultures (96-well) were washed with 1 volume of HBSS, lysed by addition of 25 ul ArrayPlate lysis buffer (HTG, Tucson, AZ), and 70 ul/well of Denaturation Oil, denatured by incubation at 95C for 10 min, and frozen at approximately -70C until analysis by nuclease protection assay (qNPA) (Roberts et al., 2007). For qNPA analysis, cell lysates were thawed at 50C for approximately 30 min, qNPA probes were added, and samples were incubated at 95C for 10 min to begin the detection process by denaturing the target RNA, dissociating the duplexes and secondary structure hybridization. At the conclusion of the hybridization period, S1 nuclease reagent was added to each sample to digest all nonprotected nucleotides at 50C for 60-90 min. […]
In the case of `COC(=O)C=C(C)OP(=O)(OC)OC`, the outcome was inactive.

On to `COP(N)(=O)SC` (stereo not drawn), for which the result was inactive.

Consider `CCCCC(CC)COC(=O)c1ccccc1C(=O)OCC(CC)CCCC` (stereo not drawn), for which the outcome was inactive.

Regarding `C=CC1(C)OC(=O)N(c2cc(Cl)cc(Cl)c2)C1=O` (stereo not drawn), the call was inactive.

Turning to `N#CC(CCc1ccc(Cl)cc1)(Cn1cncn1)c1ccccc1` (stereo not drawn), the outcome was inactive.

On to `COc1nc(C)nc(NC(=O)NS(=O)(=O)c2ccccc2Cl)n1`, for which the result was inactive.

Turning to `CCCCOC(=O)c1ccccc1C(=O)OCCCC`, the outcome was inactive.

Take `Oc1ccccc1-c1ccccc1`: the molecule was called inactive.

For the molecule `CNC(=S)S`, the result was inactive.

Turning to `CCCCNC(=O)OCC#CI`, the result was inactive.

Regarding `COP(=S)(OC)Oc1nc(Cl)c(Cl)cc1Cl`, the outcome was inactive.

Regarding `CCCCNC(=O)n1c(NC(=O)OC)nc2ccccc21`, the call was inactive.

For `N#Cc1cc(Br)c(O)c(Br)c1`, the molecule was called inactive.

As to `COc1nc(C)nc(NC(=O)NS(=O)(=O)c2ccccc2CCC(F)(F)F)n1`, the result was inactive.

In the case of `CN(C)C(=S)SSC(=S)N(C)C`, the call was inactive.

As for `COC(=O)C(C)Oc1ccc(Oc2ccc(Cl)cc2Cl)cc1` (stereo not drawn), the call was inactive.

Consider `C=CCC1=C(C)C(OC(=O)C2C(C=C(C)C)C2(C)C)CC1=O` (stereo not drawn), for which the result was inactive.

On to `CC(Oc1ccc(Cl)cc1Cl)C(=O)O` (stereo not drawn), for which the molecule was called inactive.

As for `Cc1ccc(-c2c(Cl)nc(C#N)n2S(=O)(=O)N(C)C)cc1`, the outcome was inactive.

Turning to `COC(=O)c1ccccc1C(=O)OC`, the molecule was classed as inactive.

Turning to `CC(C)C1(C)N=C(c2nc3ccccc3cc2C(=O)O)NC1=O` (stereo not drawn), the result was inactive.

For `CCON=C(CC)C1=C(O)CC(c2c(C)cc(C)cc2C)CC1=O` (stereo not drawn), the outcome was inactive.

`O=C(O)COc1nc(Cl)c(Cl)cc1Cl`: the call was inactive.

These data come from PubChem BioAssay (EPA / NIEHS).
